Hits are enriched below; roughly 17% of the tested compounds scored in any of these assays.
TGFb inhibitor: qHTS for Inhibitors of TGF-b; actives 1.2% (n = 410,000); AID 588855, 2011; HepG2 CAGA-GFP TGF-b/SMAD3 reporter, GFP fluorescence, 18 h; TGF-beta stimulated, 500 pg/mL final; Potency, µM (titrated, usually from 46.1 µM), without a hit: top-dose activity, negative = inhibition, actives largely listed as inhibitors; further: on the % scale 0 is the no-effect control and ±100 the full control effect; nearly all actives have a fitted effect of over 65% in size
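Inhibition of TGF-beta-driven CAGA-GFP reporter expression in HEPG2 cells is measured by cellular GFP fluorescence after 18 h stimulation with 500 pg/mL recombinant TGF-beta in 1% FBS medium at 37 degrees C.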
TDP1 cell noCPT: qHTS for Inhibitors of human tyrosyl-DNA phosphodiesterase 1 (TDP1): qHTS in cells in absence of CPT | DT40 Tdp1-/- hTDP1 cells, no CPT, ATP luminescence, 48 h | Potency, µM (titrated, usually from 46.2 µM), without a hit: at the highest dose activity change, negative = growth inhibition, most hits filed as inhibitors | actives 15% (n = 420,000); further: on the % scale 0 is the no-effect control and ±100 the full control effect; nearly all actives have a fitted effect of over 55% in size
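Readout: luminescence from CellTiter-Glo after 30 min in the dark at RT. Cells: DT40 Tdp1-/- with stable hTDP1, 400/well. Exposure: compounds alone, ≥48 hr, 37 °C.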
TDP1 cell CPT: qHTS for Inhibitors of human tyrosyl-DNA phosphodiesterase 1 (TDP1): qHTS in cells in presence of CPT. chicken DT40 Tdp1-/-;hTDP1 cells + 20 nM CPT, ATP luminescence, 48 h. Potency, µM (series often up to 46.2 µM), for inactives: at the top dose activity change, negative = growth inhibition, hits mostly inhibitors. actives 12% (n = 420,000). AID 686979, 2013; further: on the % scale 0 is the no-effect control and ±100 the full control effect; nearly all actives have a fitted effect of over 55% in size
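Chicken DT40 Tdp1-/- cells complemented with human TDP1, 400 cells/well, exposed to compounds plus 20 nM camptothecin for at least 48 h at 37 C; viability read as ATP content by CellTiter-Glo luminescence.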
S2 tox: Viability Counterscreen for Primary qHTS for Inhibitors of ATXN expression; S2 cells (HEK-293 line with an ATXN2-luciferase reporter) viability, CellTiter-Fluor protease fluorescence, 24 h; Potency, µM (doses to about 56.7 µM), actives largely listed as cytotoxic; actives 0.49% (n = 400,000); AID 651635, 2014; further: nearly all actives have a fitted effect of over 40% in size
HepG2 viability: qHTS for Inhibitors of TGF-b: Cytotox Counterscreen | HepG2 CAGA-GFP viability, ATP luminescence, 18 h | Potency, µM (highest dose often 46.1 µM), without a hit: top-dose activity change, negative = cytotoxicity, actives largely listed as cytotoxic | actives 0.76% (n = 410,000)
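CellTiter-Glo luminescence gave cytotoxicity after 18 hours at 37 degrees C. The cells were HepG2 CAGA-GFP in 1% FBS DMEM, stimulated with 500 pg/mL TGF-beta after compound addition. %Activity was normalised to no-cell wells (complete cell-killing) and DMSO (no toxicity), and curves were fitted and classified.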
ATXN2 expr inh: Primary qHTS for Inhibitors of ATXN expression; HEK-293 ATXN2-luciferase reporter, luminescence, 24 h; Potency, µM (top dose mostly 57 µM), for inactives: at the highest dose activity change, negative = inhibition, hits mostly inhibitors; actives 0.72% (n = 360,000); AID 1745845, 2022; further: on the % scale 0 is the no-effect control and ±100 the full control effect; nearly all actives have a fitted effect of over 55% in size
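ATXN2-luciferase reporter cells (luciferase flanked by upstream and downstream ATXN2 gene portions) were treated 24 h at 37 °C with compounds at up to 57 uM. SteadyGlo luminescence gave expression; GF-AFC fluorescence gave viability.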
Starred values were filed as active, the others as inactive; i = inactive; ? = inconclusive; . = no result given; ! = not confirmed by another sample; [ ] = remark or other dose. The call rests on the fitted dose curve; in most records, active means well fitted curve in the direction sought with a large enough effect; inconclusive means small, poorly fitted or top-dose-only effect, or another doubt; inactive means no such curve, though single readings can be large; an effect the other way counts as inactive or inconclusive. Potency means the concentration at half of the fitted maximal effect.

SMILES	TGFb inhibitor	TDP1 cell noCPT	TDP1 cell CPT	S2 tox	HepG2 viability	ATXN2 expr inh
CC(C)(C)C1CCc2nc(NC(=O)COc3ccc(F)cc3)sc2C1 (stereo unspecified)	-14.6%	20.6µM*	?	i	0.4%	4.9%
Cc1cn2c(=O)cc(COc3ccc(NC(=O)COc4ccccc4)cc3)nc2s1	?	-24.6%	3.4%	i	0.7%	2.0%
CCCS(=O)(=O)NC(=O)C1(C)CCN(C(=O)c2cccc(OC(F)(F)F)c2)C1 (stereo unspecified)	5.5%	1.7%	18.8%	i	4.1%	3.6%
O=C(Nc1ccc(Cl)cc1)C1C2C=CC3(O2)C1C(=O)N(CCN1CCCCC1)C3C(=O)NC1CCCCC1 (stereo unspecified)	6.5%	6.1%	11.9%	i	-5.9%	-19.8%
Cc1cc(C)c2c(C)c(C(=O)NCc3ccncc3)oc2c1	-19.4%	-18.3%	-29.5%	i	-27.4%	-3.2%
Cc1cc(Br)ccc1NC(=O)CNC(=O)CNc1cccc([N+](=O)[O-])c1	?	?	20.6µM*	i	-27.9%	.
O=C1C=C(c2ccccc2)C(=O)N1Nc1ccccc1	?	5.8µM*	4.11µM*	?	-98.1%	?
CC(CNC(=O)c1cccs1)c1ccc([N+](=O)[O-])cc1 (stereo unspecified)	-18.9%	-15.5%	-24.0%	i	-32.8%	-23.0%
Cc1ccc(-n2nnnc2-c2cnc(-c3cccnc3)nc2C(F)(F)F)cc1	-8.0%	5.8µM*	18.4µM*	i	-20.2%	-28.2%
Cc1ccccc1NS(=O)(=O)c1ccc2[nH]c3c(c2c1)CCCCC3	?	.	.	?	-68.7%	-35.3%
Cc1ccccc1C(NC(=O)C1CCN(Cc2ccc(Oc3ccccc3)cc2)CC1)c1ccsc1 (stereo unspecified)	2.7%	18.4µM*	18.4µM*	i	-28.9%	0.0%
Cc1nc(C)c(C(=O)NNS(=O)(=O)c2ccc3ccccc3c2)s1	-0.5%	23.1µM*	?	i	2.1%	-12.0%[11.3 µM]
Cn1nnnc1SC1CC(=O)N(c2ccccc2)C1=O (stereo unspecified)	-11.9%	3.26µM*	2.59µM*	i	14.0%	.
O=C(Nc1ccc(NC(=S)NC(=O)c2cccs2)cc1)c1ccccc1	-7.1%	-19.3%	-19.5%	?	4.2%	-15.5%
CC(=O)N1N=C(c2ccc(C(C)(C)C)cc2)OC1(C)C	?	10.3µM*	14.6µM*	i	-54.0%	-22.9%
Cn1nc(-c2ccccc2)c(-c2nc(-c3cccc(C(F)(F)F)c3)no2)c1Cl	1.7%	1.64µM*	?	i	-21.6%	-15.4%
COc1ccc(NC(=O)Cn2nnc(C(=O)NCCc3ccc(OC)c(OC)c3)c2N)c(OC)c1	-8.6%	-22.8%	2.2%	i	-15.4%	.
COc1ccc(/C=C2\SC(=O)N(CCC(=O)N3CCCCC3CCO)C2=O)cc1 (stereo unspecified)	1.3%	20.6µM*	?	i	-12.2%	4.2%
COc1ccc(Nc2nccc(-c3ccc(C#N)cc3)n2)cc1	0.0%	?	-6.6%	i	-22.1%	-13.5%
CC(C)C[C@H](NC(=O)c1[nH]cnc1C(=O)Nc1ccc(Cl)cc1)C(=O)OC(C)(C)C	?	?	?	28.2µM*	-55.3%	?
CC(=O)n1c2ccccc2c2ccccc21	-0.7%	-19.8%	14.3%	i	6.8%	-3.8%
Clc1ccc(N2CCN(/N=C/c3ccncc3)CC2)cc1	-18.5%	?	23.1µM*	i	28.5%	-7.6%
Cc1ccc(OCC(=O)N/N=C\c2ccc(O)c([N+](=O)[O-])c2)c([N+](=O)[O-])c1	-0.2%	-18.5%	-1.9%	i	5.8%	.
CC(=O)Nc1nonc1-c1nnc(SCc2ccccc2C)n1C	-15.4%	?	?	i	-24.9%	4.8%
Cc1ccc(CNC(=O)C2CCN(S(=O)(=O)c3cc(-c4noc(C)n4)ccc3C)CC2)cc1	?	2.59µM*	4.61µM*	i	-25.9%	-16.7%
SMILES	TGFb inhibitor	TDP1 cell noCPT	TDP1 cell CPT	S2 tox	HepG2 viability	ATXN2 expr inh
CCc1ccc(NC(=O)C(=O)NCC(c2cccnc2)N2CCN(c3ccc(F)cc3)CC2)cc1 (stereo unspecified)	-9.5%	3.66µM*	?	.	-0.3%	.
Cc1cc(Cl)c2oc(C(=O)N(C)Cc3nccn3C)c(C)c2c1	-15.4%	7.31µM*	16.4µM*	i	-29.3%	-3.7%
Nn1c(SCC(=O)Nc2cccnc2Cl)nnc1-c1ccccc1	-17.1%	-16.2%	?	i	-18.2%	10.2%
O=c1c(-c2cc3ccccc3o2)[n+]([O-])c2ccccc2n1OCc1ccccn1	-0.5%	14.6µM*	?	i	-11.1%	35.5%
COc1cc(OC)c(NC(=O)c2ccoc2C)cc1Cl	-2.4%	?	14.6µM*	i	-9.9%	-1.4%
O=C1c2ccccc2C(Nc2ccc3c(c2)OCO3)N1Cc1ccc2c(c1)OCO2 (stereo unspecified)	0.9%	14.6µM*	?	i	-22.4%	3.5%
Cc1ccn2c(Nc3ccccc3)c(-c3ccccn3)nc2c1	-12.7%	2.59µM*	4.61µM*	i	-1.0%	?
CC(C)C[C@H]1CNC(=S)N1C[C@H]1CCCN1C[C@H](CC(C)C)N1C[C@H](CC(C)C)N(CCc2ccccc2)C1=S	?	25.9µM*	?	?	-20.1%	?
O=C(Cc1ccccc1)Nc1ccc(NC(=O)c2ccco2)cc1Cl	21.8%	-15.6%	5.4%	i	-8.4%	0.6%
COc1cc(CN2CCN(Cc3ccc4cc(F)ccc4n3)CC2CCO)cc(OC)c1 (stereo unspecified)	3.3%	-25.0%	8.4%	i	-10.1%	-6.1%
CN(C(=O)COC(=O)c1ccc2ccccc2n1)c1ccccc1	22.0%	-7.2%	-4.3%	i	-8.6%	8.8%
COc1cccc(Cn2nnc(C(=O)Nc3cc(Cl)ccc3OC)c2N)c1	2.6%	16.4µM*	23.1µM*	?	-20.7%	?
O=C(N/N=C/c1cccc([N+](=O)[O-])c1)c1cnccn1	-4.8%	1.5%	-1.0%	i	6.9%	13.5%
COc1ccc(CNC(=O)CCc2c(C)nc3c(c(C)nn3-c3ccccc3)c2C)cc1	-5.7%	?	?	?	-9.9%	-17.3%

Compound activity as filed in PubChem BioAssay.
